We go through 20 compounds from PubChem BioAssay (NCI).

This is part of a sample that, as a whole, favours compounds with a hit. Of some 79,000 tested, about 15% had one in any assay. Values without a mark were called inactive. Activity calls are given as the source filed them. Rule as the data show it: active = growth inhibition above about 70%; inactive = the rest. *1 amine or outer side, *2 acyl side, *3 side chain or, on linkers, in order; H or OH if unused. Where a SMILES comes first, the peptide text is derived from it. Bridges are numbered along the chain shown (N, C = ends). Roman numbers before positions name the chains, in order. [ ]: non-standard residue; d: D form. Actinocin(1to9) = Cc1c2oc3c(C)ccc(C(=O)[*:2])c3nc-2c(C(=O)[*:1])c(N)c1=O; NMeY = CN[CH](Cc1ccc(O)cc1)C(=O)O; Sar = CNCC(=O)O

Assay [1] can be described thus: NCI Yeast Anticancer Drug Screen. Data for the rad50 strain (AID 155).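 Also: 0% = growth of vehicle-only cultures of the same strain.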 The conditions noted are these: S. cerevisiae rad50 strain growth inhibition; at 50.0 µM; stronger effect = higher value. The method in brief:
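Cells are treated with compound, grown, and their growth is then scored against vehicle-only cultures of the same repair-deficient yeast strain.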

The nature of assay [2]: NCI Yeast Anticancer Drug Screen. Data for the mec2-1 strain (AID 157). The conditions noted are these: S. cerevisiae mec2-1 strain, at 50.0 µM, stronger effect = higher value. Put shortly: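 Cells of the genetically defined mec2-1 yeast strain are incubated with test compound. Inhibition of growth is calculated against vehicle-treated controls.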
The nature of assay [3]: NCI Yeast Anticancer Drug Screen. Data for the sgs1 mgt1 strain (AID 161).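 Also: 0% = growth of cultures given vehicle only.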 The conditions noted are these: S. cerevisiae sgs1 mgt1 strain, at 50.0 µM, stronger effect = higher value. The method in brief:
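Genetically altered yeast, compound exposure, growth inhibition relative to vehicle.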

The nature of assay [4]: NCI Yeast Anticancer Drug Screen. Data for the cln2 rad14 strain (AID 165).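 Also: 0% = growth equal to vehicle treated cultures.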 The conditions noted are these: S. cerevisiae cln2 rad14 strain, at 50.0 µM, stronger effect = higher value. The method in brief: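 The screen exposed genetically defined yeast (cln2 rad14) to test compounds and scored growth inhibition relative to vehicle-treated controls.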
Assay [5] in a line: NCI Yeast Anticancer Drug Screen. Data for the bub3 strain (AID 167). The conditions noted are these: S. cerevisiae bub3 mutant strain, at 50.0 µM, stronger effect = higher value. Put shortly:
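Part of a panel of yeast mutants defective in DNA damage repair or cell cycle regulation. Each strain is grown with compound, and inhibition is calculated relative to solvent-treated cultures.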

Assay [6] in a line: NCI Yeast Anticancer Drug Screen. Data for the mlh1 rad18 strain (AID 175). The conditions noted are these: S. cerevisiae mlh1 rad18 strain growth inhibition; at 50.0 µM; stronger effect = higher value. The method in brief:
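Compound-treated yeast growth, normalised to vehicle controls. Strain bears defined DNA repair mutations.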

Turning to `N/C(=N\O)C(=O)c1ccccc1`, the growth inhibition was 9.8% in assay [1]; -12.8% in assay [2]; -5.8% in assay [3]; -5.3% in assay [4]; 2.35% in assay [5]; 3.95% in assay [6].
Take `O=C1c2ccccc2C2(O)Oc3cccc(O)c3C12O` (stereo not given): the growth inhibition in assay [1] was 6.45%; in assay [2] it was 4.55%; in assay [3] it was -2%; in assay [4] it was -14.9%; in assay [5], 2.85%; in assay [6], 49.9%.
As for `CC(=O)N(c1ccccc1)c1ccccc1`, the growth inhibition was 12.8% in assay [1]; 13.2% in assay [2]; 2.6% in assay [3]; 6.05% in assay [4]; -0.2% in assay [5]; 4.1% in assay [6].
Take `CCOC1=NC(C)C(C)N1` (stereo not given): the growth inhibition in assay [1] was -5.1%; in assay [2], -11.1%; in assay [3], -13.4%; in assay [4], 9.05%; in assay [5] it was 6.25%; in assay [6] it was -21.1%.
On to `COc1ccc(CC2C(=O)OC(C)C(NC(=O)c3c4nc5c(C(=O)NC6C(=O)NC(C(C)C)C(=O)N7CCCC7C(=O)N(C)CC(=O)N(C)C(Cc7ccc(OC)cc7)C(=O)OC6C)ccc(C)c5oc-4c(C)c(=O)c3N)C(=O)NC(C(C)C)C(=O)N3CCCC3C(=O)N(C)CC(=O)N2C)cc1` (stereo not given) (I: TVP[Sar][NMeY](Me) / II: TVP[Sar][NMeY](Me); ester I:1-I:C, II:1-II:C; linker I:N-II:N via Actinocin(1to9); configuration not given here), for which the growth inhibition is -3% in assay [1]; -3.65% in assay [2]; -26.1% in assay [3]; 8.5% in assay [4]; -25.8% in assay [5]; -24.7% in assay [6].
As to `Cc1ccccc1NC(=O)NNc1ccccc1`, the growth inhibition in assay [1] is 17%; in assay [2] it was -0.65%; in assay [3], 7.35%; in assay [4], 10.7%; in assay [5] it was -2.9%; in assay [6] it was 3.85%.
With `C[N+](C)(CC(=O)Nc1cc(C(F)(F)F)cc(C(F)(F)F)c1)CC(=O)Nc1ccc(Cl)c(C(F)(F)F)c1`, the growth inhibition in assay [1] is 99.5% (active); in assay [2], 99.8% (active); in assay [3], 99.8% (active); in assay [4] it was 99.3% (active); in assay [5], 99.4% (active); in assay [6] it was 99.5% (active).
Take `CC(C)(C)C1CCC2c3c([nH]c4ccccc34)C3C(=O)N(c4cc(Cl)ccc4Cl)C(=O)C3C2C1` (stereo not given): the growth inhibition in assay [1] was 18%; in assay [2], 0.75%; in assay [3] it was -4.05%; in assay [4] it was 5.4%; in assay [5], 6.3%; in assay [6] it was 0.9%.
Consider `O=C1CC[C@@H](S(=O)(=O)c2ccccc2)[C@H](/C=C/c2ccccc2)O1`, for which the growth inhibition in assay [1] is -5.5%; in assay [2] it was 25.2%; in assay [3], 37.6%; in assay [4] it was 26.1%; in assay [5] it was -7.4%; in assay [6] it was -15.9%.
As for `O=C(O)CC(NC(=O)/C(=C/c1ccccc1)NC(=O)c1ccccc1)C(=O)O` (stereo not given), the growth inhibition was -2.45% in assay [1]; 0.65% in assay [2]; 2.95% in assay [3]; 6.85% in assay [4]; 25.1% in assay [5]; -22.1% in assay [6].
On to `Cc1cc(=O)[nH]c(NN2C(Cl)C(=O)C2c2ccc(Cl)cc2)n1` (stereo not given), for which the growth inhibition was 10.6% in assay [1]; 7.45% in assay [2]; 4.2% in assay [3]; -7.9% in assay [4]; 8% in assay [5]; -18.4% in assay [6].
As to `CCC(C)OC(=O)CC(c1ccccc1)N1CCCCC1` (stereo not given), the growth inhibition in assay [1] was 7.5%; in assay [2] it was -10.4%; in assay [3] it was 3%; in assay [4], -26.4%; in assay [5] it was -0.65%; in assay [6] it was -4.5%.
For the compound `CCCCC(=O)NC1=CC(=O)c2ccccc2C1=O`, the growth inhibition in assay [1] is 41.2%; in assay [2], 30.4%; in assay [3], 47.1%; in assay [4], 29.6%; in assay [5], 56.1%; in assay [6] it was 45.8%.
Regarding `CC(O)C(F)(F)F` (stereo not given), the growth inhibition is 18.2% in assay [1]; -8.8% in assay [2]; 7.65% in assay [3]; 15.9% in assay [4]; -3.75% in assay [5]; 21.8% in assay [6].
For the compound `Cc1ccc(N=C(C(=O)c2ccccc2)C(Nc2ccc(C)cc2)C(=O)c2ccccc2)cc1` (stereo not given), the growth inhibition in assay [1] is 23.8%; in assay [2] it was 3.25%; in assay [3], 17.8%; in assay [4], 20.8%; in assay [5], -3.7%; in assay [6], 10.7%.
As to `O=C(O)CC(=O)Nc1cc([N+](=O)[O-])ccc1OCc1ccccc1`, the growth inhibition in assay [1] was -2.95%; in assay [2] it was 3.6%; in assay [3], -1.1%; in assay [4], -14.7%; in assay [5], 5.7%; in assay [6], 0.85%.
`CCS(=O)(=O)OCCOC`: the growth inhibition in assay [1] was -2.65%; in assay [2] it was -26.1%; in assay [3] it was -17.1%; in assay [4], 57.6%; in assay [5], -14.8%; in assay [6] it was 10.2%.
As for `Oc1ccccc1/C=N/n1cnnc1`, the growth inhibition in assay [1] was 8.55%; in assay [2] it was 12.2%; in assay [3] it was -3.5%; in assay [4], -4.85%; in assay [5] it was -10.3%; in assay [6] it was -19.2%.
As for `Cc1c(CCC(C)C)oc2cc3oc(CCC(C)C)c(C)c3cc12`, the growth inhibition in assay [1] was 21.7%; in assay [2] it was 2.2%; in assay [3], 2%; in assay [4], -4.8%; in assay [5], 6.3%; in assay [6], 18.5%.
As to `CCN(CC)CC(C)=O`, the growth inhibition was -31% in assay [1]; -58.3% in assay [2]; -82.5% in assay [3]; 14.8% in assay [4]; -11.9% in assay [5]; -6.1% in assay [6].
